Data reported in PubChem BioAssay AID488850 (National Center for Advancing Translational Sciences (NCATS), 2010).
Records with an inconclusive call do not appear. Values without a mark were called inactive. Calls of active or inactive are those of the source. The call rests on the fitted dose curve; in most records, active means well fitted activation curve with a large enough effect; inconclusive means small, poorly fitted or top-dose-only effect; inactive means flat fitted curve, though single readings scatter.

The compounds below were run against Lysosomal acid glucosylceramidase (Homo sapiens) (UniProt P04062) (assay: qHTS Assay for Inhibitors and Activators of N370S glucocerebrosidase as a Potential Chaperone Treatment of Gaucher Disease: Purified N370S Glucocerebrosidase Confirmation for Probe SAR). Settings: purified N370S GC, 4MU-glucoside fluorescence, 40 min; series mostly up to 57.5 µM; activity change, negative = inhibition: at the top concentration.
Chain of Lysosomal acid glucosylceramidase (Homo sapiens) (P04062 whole entry N409S): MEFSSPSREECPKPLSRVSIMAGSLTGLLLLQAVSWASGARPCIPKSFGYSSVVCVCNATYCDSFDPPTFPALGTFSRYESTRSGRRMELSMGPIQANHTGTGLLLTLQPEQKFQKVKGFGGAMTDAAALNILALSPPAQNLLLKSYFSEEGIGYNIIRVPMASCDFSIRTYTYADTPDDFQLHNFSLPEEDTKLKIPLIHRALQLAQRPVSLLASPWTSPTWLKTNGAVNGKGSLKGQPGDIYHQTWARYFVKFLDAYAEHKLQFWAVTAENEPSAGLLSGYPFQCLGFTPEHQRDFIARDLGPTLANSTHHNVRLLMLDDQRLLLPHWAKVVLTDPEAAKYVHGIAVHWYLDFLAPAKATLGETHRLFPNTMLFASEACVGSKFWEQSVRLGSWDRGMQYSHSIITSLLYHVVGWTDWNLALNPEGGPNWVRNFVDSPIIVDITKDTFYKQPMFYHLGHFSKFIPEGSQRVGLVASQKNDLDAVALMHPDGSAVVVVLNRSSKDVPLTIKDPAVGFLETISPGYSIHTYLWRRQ
Description: NIH Chemical Genomics Center [NCGC] NIH Molecular Libraries Probe Production Centers Network [MLPCN] MLPCN Grant: MH086442-01 Assay Submitter (PI): Wei Zheng Glucocerebrosidase (GC) catalyzes the hydrolysis of beta-glucocerebroside to glucose and ceramide in lysosomes. Mutations in the glucocerebrosidase gene result in Gaucher disease, an autosomal recessive lysosomal storage disorder. Many of the mutations encountered in patients with Gaucher disease are missense alterations that may cause misfolding, decreased stability and/or mistrafficking of this lysosomal protein. […] These inhibitors include iminosugar analogs and three non-iminosugar inhibitors identified from a previous HTS of 62,000 compounds with the wild type recombinant enzyme. However, the enhancement of enzyme activity by the chaperone action of an enzyme inhibitor must be balanced against the direct inhibition of the enzyme. An enzyme activator could also function as a chaperone by binding to the enzyme and helping to correct its misfolding and mistrafficking. While activators for GC have not yet been identified, they may have better therapeutic potential than inhibitors. Therefore the discovery and development of chemical activators may provide a new strategy for the chaperone therapy. We have optimized a new assay using N370S mutant GC derived from the spleen of a Gaucher patient. […] In addition, the MLPCN compound library has expanded, which increases the chance of finding new and better probes. This assay characterizes compound activity using purified mutant enzyme instead of tissue homogenate. Compound activity differences may be due to the absence of endogenous cofactors found in tissue homogenate.
NCGC Assay Protocol Summary: This is a fluorogenic enzyme assay with 4-methylumbelliferyl-beta-D-glucopyranoside as the substrate and purified N370S glucocerebrosidase as the enzyme preparation. Upon the hydrolysis of this fluorogenic substrate, the resulting product, […] which can be detected by a standard fluorescence plate reader. Data were normalized to the controls for basal activity (without enzyme) and 100% activity (with enzyme). The AC50 values were determined from concentration-response data modeled with the standard Hill equation. Assay buffer: 50 mM citric acid (titrated with potassium phosphate to pH 5.0), 100 mM potassium chloride, 10 mM sodium chloride, 1 mM magnesium chloride, 0.01% Tween-20. 1536-well assay protocol: (1) Add 2 ul/well of glucocerebrosidase enzyme solution (5 nM final) (2) Add 23 nL compounds in DMSO solution. The final titration was 0.5 nM to 58 uM. (3) Add 2 ul of substrate (1 mM final) (4) Incubate at 37C for 40 min. (5) Add 2 ul stop solution (1M NaOH and 1M Glycine mixture, pH 10) (6) Detect the assay plate in a ViewLux plate reader (PerkinElmer) with Ex=365 nm and Em=440nm. Keywords: Glucocerebrosidase, beta-glucosidase, Gaucher Disease, pharmacological chaperone, chaperone therapy, high throughput screening, glucocerebrosidase inhibitor, MLSMR, MLSCN, NIH Roadmap, qHTS and NCGC

Row | Compound | activity change, negative = inhibition | Potency
1 | Cc1cc(C)n2ncc(C(=O)Nc3ccc(S(C)(=O)=O)cc3)c2n1 | 9.34% | –
2 | Cc1cc(C)n2ncc(C(=O)N3CCCC3)c2n1 | -9.05% | –
3 | COc1ccc(NC(=O)c2cnn3c(C)cc(C)nc23)cc1 | – | 14.6 µM (active)
4 | Cc1cccc(NC(=O)c2cnn3c(C)cc(C)nc23)c1 | – | 18.3 µM (active)
5 | O=C(Nc1cnn(Cc2ccc(F)cc2)c1)c1cnn2c(C(F)F)cc(-c3ccccc3)nc12 | – | 10.3 µM (active)
6 | CCc1ccc(NC(=O)c2cnn3c(C)cc(C)nc23)cc1 | – | 16.3 µM (active)
7 | Cc1cc(C)n2ncc(C(=O)Nc3ccc(Br)cc3)c2n1 | – | 16.3 µM (active)
8 | Cc1cc(C)n2ncc(C(=O)NC3CCCCC3)c2n1 | – | 11.6 µM (active)
9 | Cc1ccc(NC(=O)c2cnn3c(C)cc(C)nc23)cc1 | – | 16.3 µM (active)
10 | Cc1cc(C)n2ncc(C(=O)Nc3ccccc3)c2n1 | – | 9.19 µM (active)
11 | Cc1ccc(NC(=O)c2cnn3c(C)cc(C)nc23)c(C)c1 | – | 23.1 µM (active)
12 | CC(=O)Nc1ccccc1NC(=O)c1cnn2c(C)cc(C)nc12 | 9.29% | –
13 | Cc1cc(C)n2ncc(C(=O)Nc3ccncc3)c2n1 | 10.5% | –
14 | Cc1cc(C)n2ncc(C(=O)Nc3cccc(C#N)c3)c2n1 | 0.235% [at 19 µM] | –
15 | Cc1cc(C)n2ncc(C(=O)NCc3ccccc3)c2n1 | – | 13 µM (active)
16 | CNC(=O)c1cnn2c(C)cc(C)nc12 | -2.25% | –

Row | Compound | activity change, negative = inhibition | Potency
17 | Cc1cc(C)n2ncc(C(=O)Nc3ccc(C(F)(F)F)cc3)c2n1 | – | 13 µM (active)
18 | C#Cc1ccc(NC(=O)c2cnn3c(C)cc(C)nc23)cc1 | – | 6.51 µM (active)
19 | CC(=O)c1cccc(NC(=O)c2cnn3c(C)cc(C)nc23)c1 | – | 20.6 µM (active)
20 | COc1ccc(NC(=O)c2cnn3c(C)cc(C)nc23)cc1Cl | – | 25.9 µM (active)
21 | Cc1cc(C)n2ncc(C(=O)Nc3ccc4c(c3)CCC4)c2n1 | – | 11.6 µM (active)
22 | Cc1cc(C)n2ncc(C(=O)NCc3ccco3)c2n1 | – | 20.6 µM (active)
23 | Cc1cc(C)n2ncc(C(=O)Nc3ccc4c(c3)OCCO4)c2n1 | – | 16.3 µM (active)
24 | CC(=O)c1ccc(NC(=O)c2cnn3c(C)cc(C)nc23)cc1 | 19.5% | –
25 | Cc1cc(C)n2ncc(C(=O)Nc3ccc(C)c(C)c3)c2n1 | – | 7.3 µM (active)
26 | Cc1cc(C)n2ncc(C(=O)Nc3ccc4c(c3)OCO4)c2n1 | – | 5.17 µM (active)
27 | O=C(Nc1ccccc1Sc1ccccc1)c1cnn2c1NC(=C1CC1)C=C2C(F)F | – | 16.3 µM (active)
28 | Cc1cc(C)n2ncc(C(=O)Nc3ccccc3C)c2n1 | – | 13 µM (active)
29 | COc1ccc(NC(=O)c2cnn3c(C)cc(C)nc23)cc1F | – | 5.8 µM (active)
30 | Cc1cc(C)n2ncc(C(=O)Nc3cccc(C(F)(F)F)c3)c2n1 | – | 20.6 µM (active)
31 | Cc1cc(C)n2ncc(C(=O)NC3CCC(C(C)(C)C)CC3)c2n1 (stereo unspecified) | – | 7.3 µM (active)
